This is one part of a sample in which hits are shown more often than they occur.
mcGAS MS inh: mouse cGAS inhibition by mass spec; Q8C6L5; recombinant mouse cGAS, cGAMP by RapidFire MS; inhibition, % at 12.5 µM; 0.18% of 130,000 active; AID 1259397;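 active = inhibition of cGAS enzyme activity at or above 60%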;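 also: enzyme stimulated by 45 bp dsDNA with ATP and GTP substrates; cGAMP share of summed cGAMP plus half ATP and half GTP signals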
Target sequence (Q8C6L5 whole entry, looked up): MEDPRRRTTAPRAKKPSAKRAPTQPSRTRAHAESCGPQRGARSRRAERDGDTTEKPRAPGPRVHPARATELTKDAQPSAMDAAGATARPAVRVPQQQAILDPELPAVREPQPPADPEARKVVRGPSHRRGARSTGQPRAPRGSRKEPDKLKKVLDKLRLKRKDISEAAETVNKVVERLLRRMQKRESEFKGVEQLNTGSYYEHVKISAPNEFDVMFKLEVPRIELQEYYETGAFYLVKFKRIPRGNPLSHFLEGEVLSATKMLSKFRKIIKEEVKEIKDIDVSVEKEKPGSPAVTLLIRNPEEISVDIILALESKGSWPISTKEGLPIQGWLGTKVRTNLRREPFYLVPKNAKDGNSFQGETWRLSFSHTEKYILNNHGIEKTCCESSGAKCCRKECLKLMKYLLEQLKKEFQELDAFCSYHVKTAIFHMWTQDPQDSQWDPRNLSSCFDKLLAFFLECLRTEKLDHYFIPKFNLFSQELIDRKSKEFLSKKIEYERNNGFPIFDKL
Starred values were filed as active, the others as inactive; ! = a repeat was not active.

SMILES	mcGAS MS inh
Cc1cc(C)nc(NS(=O)(=O)c2ccc(NS(=O)(=O)c3ccc4c(c3)OCCO4)cc2)n1	-6
COc1ccc(CN2CCNC(=O)C2CC(=O)NCCc2cccnc2)c(OC)c1 (configuration not stated)	-3
CCn1cc(C2CCN(c3ncnc4nc(N)ccc34)CC2)cn1	-2
O=c1cc(-c2cc(O)c(O)c(O)c2)oc2cc(O)cc(O)c12	3
NS(=O)(=O)c1ccc(CNc2cnc3ccccc3n2)cc1	-42
CC1CCc2c(C(=O)N3CCC(C(=O)O)CC3)csc2C1 (configuration not stated)	-3
Cc1ccc2c(c1)C1C[N+](C)(C)CCC1N2C(=O)c1ccc(F)cc1 (configuration not stated)	3
O=C(Nc1nncs1)c1cn(-c2ccccc2Br)nn1	71*
CC(CNC(=O)Nc1ccn(CC(=O)N2CCOCC2)n1)N(C)c1ccccc1 (configuration not stated)	-5
CCOc1cccc(C(C)NC(=O)C2CCCCN2C(=O)OC(C)(C)C)c1 (configuration not stated)	7
COc1cc(/C=c2\sc3nc4cc(Br)cnc4n3c2=O)ccc1O	72*
COCCNC(=O)C(NC(=O)C1CCCC1)C1CCN(C(=O)c2ccc(Cl)cc2)CC1 (configuration not stated)	-10
O=C(c1ccn[nH]1)N1N=C(C(F)F)CC1(O)C(F)F (configuration not stated)	3
O=C(Nc1nnc(C2CC2)s1)c1cccs1	-18
CNc1oc(-c2ccco2)nc1S(=O)(=O)c1ccc(Br)cc1	-4
COc1cc(OC)nc(NC(=O)Cn2c(=O)c3ccccc3n3nc(C)cc23)n1	1
CN(Cc1ccccc1OC(F)(F)F)CN1C(=O)CC(C)(C)C1=O	-15
O=C1Nc2ccc(Br)cc2C1=O	5
Cc1ccc(C(=O)Nc2ncn[nH]2)c(Cl)c1	-4
CNC(=O)CCC(=O)N1CCN2CCN(C)C(=O)C2C1 (configuration not stated)	-21
CCOC(=O)c1c[nH]cc(C)c1=O	-7
Cc1cc(O)c(C=O)c2c1C(=O)Oc1c(C)c(O)c3c(c1O2)C(O)OC3=O (configuration not stated)	85*
O=S1(=O)c2cccc3cccc(c23)N1Cc1cccc2ccccc12	-11
CN1C(CCl)Nc2cc(Cl)c(S(N)(=O)=O)cc2S1(=O)=O (configuration not stated)	-6
COC1=C(Cl)C(=O)N(c2c(C)cccc2C)C1=O	-8
SMILES	mcGAS MS inh
O=C1C(=Cc2ccc(-c3ccccc3)cc2)CS(=O)(=O)c2ccc(F)cc21	-1
O=C(c1cccs1)N1CCC(c2nc3cc(Cl)ccc3s2)CC1	-9
Cc1ccoc1C(=O)N1CCCC(NS(=O)(=O)c2ccccc2)C1 (configuration not stated)	-16
CCc1noc(CN(C)C(=O)Nc2ccc(N(C)C)c(Cl)c2)n1	-14
COc1cccc(-c2ccc3c(c2)N(Cc2ccc(F)cc2)C(=O)C(C)S3)c1 (configuration not stated)	-10
O=C(Nc1nncs1)c1cnn(Cc2ccccc2Cl)c1	25
Cc1cccc(CN2CCN(C(=O)c3n[nH]c(=O)c4ccccc34)CC2)c1	-7
CSc1ccc(NC(=O)c2cc3ccccc3o2)cc1	-3
O=C(COc1ccc(Cl)c2ccccc12)Nc1ncccc1O	95*
COC(=O)c1sccc1NS(=O)(=O)c1cc(Cl)cc(Cl)c1	-4
COc1ccc(NS(C)(=O)=O)c(NC(=O)c2ccc(C(C)(C)C)cc2)c1	-3
Cc1cc(O)c(-c2ccn[nH]2)c(=O)o1	-3
C[N+](C)(C)CCCCCC[N+](C)(C)C	-8
O=C1OC(c2ccccc2)OC(=O)C1=C/C=C/c1ccccc1 (configuration not stated)	88*
COC(=O)c1cc2c(=O)n(-c3ccc(C(C)C)cc3)ccc2nc1C	-7
Cc1ccc2c(c1)c(CNC(=O)CCc1c(C)nn(C)c1C)nn2C	-23
COc1ccc(-c2cc(-n3cccn3)ncn2)c(-n2cccn2)c1	-2
O=C(CCN1CCOCC1)N1CCC2(CCNCC2)CC1	-7
Cc1cnc(C)c(N(C)C)n1	93*
O=C(OC[C@H]1O[C@H](OC(=O)c2cc(O)c(O)c(OC(=O)c3cc(O)c(O)c(O)c3)c2)[C@H](OC(=O)c2cc(O)c(O)c(OC(=O)c3cc(O)c(O)c(O)c3)c2)[C@@H](OC(=O)c2cc(O)c(O)c(OC(=O)c3cc(O)c(O)c(O)c3)c2)[C@@H]1OC(=O)c1cc(O)c(O)c(OC(=O)c2cc(O)c(O)c(O)c2)c1)c1cc(O)c(O)c(OC(=O)c2cc(O)c(O)c(O)c2)c1	96*
N#Cc1cc(I)c(O)c([N+](=O)[O-])c1	95*
COc1cccc(Cn2nc(C)c3c(NC(=O)C(C)OC)[nH]nc32)c1 (configuration not stated)	-1
C/C(=N/Nc1nc(Cl)c(C#N)c(Cl)c1Cl)c1ccc(N)cc1	39
Cc1c2cccn2cc[n+]1CC(=O)c1ccccc1	-3
CCC1NC(=O)c2cc(S(N)(=O)=O)c(Cl)cc2N1 (configuration not stated)	94*
SMILES	mcGAS MS inh
CCn1nc(NC(C)=O)c2cc3cc(C)ccc3nc21	15
CC(OC(=O)C1CSC2(CCCC2)C(=O)N1)C(=O)NCc1ccccc1Cl (configuration not stated)	-1
Cc1cc(C=C2C(=O)NC(=S)NC2=O)c(C)n1CC(F)(F)F	74*
Cc1ccc(/C(=C2\OC(=O)c3ccccc32)[N+](=O)[O-])c(C)c1	5
Cc1cc(C(=O)NNC(=O)C=Cc2ccco2)c(C)o1	67*
CCCCn1c(=O)c2c(nc3n(CCCOC)c(C)c(C)n23)n(C)c1=O	-11
CCN1CC(C(=O)Nc2ccccc2C(C)C)CC1=O (configuration not stated)	3
Cc1cccn2c(=O)nc(SCC(=O)N3CCc4ccccc43)nc12	-1
CN(C)c1nc(N)c(C#N)c(CC#N)c1C#N	0
COCCS(=O)(=O)N(Cc1ccco1)c1ccc(F)cc1F	-48
C[n+]1cc2c3c(ccc2c2ccc4cc5c(cc4c21)OCO5)OCO3	85*!
COc1cc(/C=N\Nc2ncnc3nc[nH]c23)cc(Br)c1O	3
CN(C)CCCN(C)C(=O)C1CC(=O)N(Cc2ccc(Cl)cc2)C1 (configuration not stated)	-3
Cc1nc(NC(=O)CCN2C(=O)CCC2=O)nc2c1CCCC2	-1
NC(Cc1ccc(O)cc1)C(=O)O (configuration not stated)	-3
O=C(NCCCn1nc(-c2ccc(Cl)cc2)ccc1=O)c1ccccc1	7
Nc1nncn1C(=O)c1ccc(Br)o1	82*
CCn1cncc1-c1c(-c2ccccc2)ncn1Cc1cc(COC)n[nH]1	-5
O=c1c(-c2ccccc2)coc2cc(O)cc(O)c12	86*
Cc1ccc2nc(-c3ccc(N4C(=Nc5nc(C)cc(C)n5)NC(=O)CC4C(=O)O)cc3)sc2c1 (configuration not stated)	-5
CC(C)c1cc(-c2nnc3sc(-c4cccnc4)nn23)n[nH]1	-5
COc1ccc(-c2cc(N)n(-c3ccc(C(=O)N[C@H](CO)Cc4ccccc4)cc3)n2)cc1	-1
CCN(CC)CCNc1nc2c(F)cccc2s1	-29
CC1c2ccsc2CCN1C(=O)CCCNC(=O)c1ccc(F)cc1F (configuration not stated)	-3
COc1ccc(C2c3sc(=O)[nH]c3SC3C(=O)NC(=O)C32)cc1 (configuration not stated)	-2
CN(Cc1cccs1)C(=O)CN1C(=O)CS/C1=C\C(=O)C(C)(C)C	4
O=S(=O)(c1ccccc1NC(C1CC1)C1CC1)C(F)(F)F	-19
CC(=CC(=O)C(F)(F)F)N1CCN(C(=O)c2ccco2)CC1	-12
CC(C)Cc1cc(-c2nn3c(-c4cccnc4)nnc3s2)n[nH]1	-5
COCCN1CC(C(=O)N2CCC(c3ccncc3)CC2)CC1=O (configuration not stated)	5
